Assay outcomes from PubChem.
The entries come from a sample that favours hits as a whole.
GBA enhancer = enhancers of human beta-glucosidase activity in Gaucher fibroblasts. P04062. 30,000 compounds, 0.44% hits. AID 784. activation, % at 10 µM. L444P Gaucher fibroblasts, 4-MU-glucoside fluorescence, 3 days; in the data active means activation above about 65%;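 further: 0% = vehicle wells and 100% = positive control wells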
Target sequence (P04062 whole entry L483P): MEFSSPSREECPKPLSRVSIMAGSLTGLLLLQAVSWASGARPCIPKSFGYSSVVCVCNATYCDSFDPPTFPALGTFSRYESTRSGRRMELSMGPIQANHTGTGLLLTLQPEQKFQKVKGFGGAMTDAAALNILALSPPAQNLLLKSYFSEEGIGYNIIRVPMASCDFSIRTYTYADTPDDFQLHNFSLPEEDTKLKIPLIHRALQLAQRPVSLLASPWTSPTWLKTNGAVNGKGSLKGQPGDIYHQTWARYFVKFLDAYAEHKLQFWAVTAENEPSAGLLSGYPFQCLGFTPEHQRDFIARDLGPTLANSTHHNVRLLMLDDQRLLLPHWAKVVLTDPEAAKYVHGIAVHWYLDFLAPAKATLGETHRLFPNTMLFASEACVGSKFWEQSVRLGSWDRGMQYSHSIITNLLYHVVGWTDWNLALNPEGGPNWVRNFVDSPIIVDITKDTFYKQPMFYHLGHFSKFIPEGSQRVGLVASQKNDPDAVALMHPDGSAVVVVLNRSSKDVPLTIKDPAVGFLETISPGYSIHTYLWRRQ
* = called active by the depositor.

SMILES	GBA enhancer
CC(=O)Nc1cccc(NC(=O)C2CCCN2C(=O)Nc2ccc(C)cc2)c1 (stereo unspecified)	80*
CC(C)(C)NC(=O)CSc1nncn1NCc1ccccc1	68*
Cc1ccc(C(=O)c2coc3ccc(O)c(CN4CCN(C)CC4)c23)cc1	-83
N#Cc1c2n(c3c(=O)n(Cc4ccccc4Cl)cnc13)CCCCC2	68*
O=C(Nc1ccccc1C(F)(F)F)C1CC(=O)N(c2ccccc2F)C1 (stereo unspecified)	1
CS(=O)(=O)N(CC(=O)NCc1ccncc1)Cc1ccc(Cl)cc1	-14
CC(=O)n1c2ccccc2c2c1c1ccccc1n2C	7
Cc1sc(CO)c(Sc2ccccc2)c1C(=O)O	-28
CN(c1ccc(C(=O)Nc2ccccc2C(F)(F)F)cc1)S(C)(=O)=O	-33
C/C(=N\O)c1ccc2c3ccccc3n(C)c2c1	77*
COC(=O)n1c(SC)nc2ccccc21	-10
Cc1ccc2c(c1)C1C=CCC1C(C(=O)O)N2 (stereo unspecified)	10
Cc1csc(OCc2ccc(C#N)cc2)n1	9
COc1ccc(C(C(=O)NC2CCCCC2)N2CCC3(CC2)OCCO3)cc1 (stereo unspecified)	0
CCCCN1C(=O)C2C(C(=O)Nc3cccc(OC)c3)C3C=CC2(O3)C1C(=O)NC1CCCCC1C (stereo unspecified)	-3
CC(C)n1c(=S)[nH]c2c1c(=O)[nH]c(=O)n2C	136*
C/C=C/CSc1nc2c(c(=O)[nH]c(=O)n2C)n1C(C)C	-56
O=C(CCS(=O)(=O)c1cccc2nonc12)N1CCCc2ccccc21	72*
C1CCN(c2nc(N3CCCCC3)nc(N3CCNCC3)n2)CC1	-65
CN(C)C(C(=O)NC1CCCCC1)c1ccc(Cl)cc1 (stereo unspecified)	-23
CC(SCC(=O)Nc1ccc(S(=O)(=O)N2CCCCC2)cc1)C(=O)O (stereo unspecified)	-11
O=S(=O)(NCc1csc(-c2cccnc2)n1)c1ccc2c(c1)OCCO2	109*
Cn1c(=O)c2c(nc(SCc3ccccn3)n2C)n(C)c1=O	-1
CC(C)CCn1nnnc1C(c1ccccc1)N1CCC(C(N)=O)CC1 (stereo unspecified)	87*
CC(OC(=O)c1nsc(Cl)c1Cl)C(=O)NCc1cccs1 (stereo unspecified)	79*
SMILES	GBA enhancer
Cc1nc(C)c(-c2csc(NCc3ccco3)n2)s1	98*
CCOC(=O)SC1=N/C(=C\c2ccc(N(C)C)cc2)C(=O)S1	10
Cc1onc(-c2ccccc2Cl)c1C(=O)N1CCc2ccccc21	2
COc1cc(OC)nc(NC(=O)CSc2nc3ccccc3[nH]2)n1	4
Cn1c(-c2ccc(Br)o2)nc2ccccc21	5
COc1ccccc1OCc1nnc(SCC(=O)c2cc(Cl)ccc2OC)o1	-9
O=C(Nc1ccc(OC(F)(F)F)cc1)C1CCCN(S(=O)(=O)c2cccnc2)C1 (stereo unspecified)	10
CCCC(=O)n1nc(-c2ccc(OC)cc2)nc1N	21
COc1ccc(-c2nnc(SCC(=O)NC(C)c3ccccc3)o2)cc1OC (stereo unspecified)	-32
O=C(CCS(=O)(=O)c1cccc2nonc12)NCCc1ccccc1	-8
O=C1c2ccccc2C(=O)N1Cc1nc2ccccc2c(=O)n1CCN1CCOCC1	-11
CCOCCCn1c(=N)c(C(=O)NCc2ccc3c(c2)OCO3)cc2c(=O)n3ccccc3nc21	-15
CCOC(=O)N1CCN(C(=O)c2ccc(Cn3c(=S)[nH]c4cc5c(cc4c3=O)OCO5)cc2)CC1	-14
CCOC(=O)c1oc2c(CN3CCCCC3C)c(O)ccc2c(=O)c1-c1ccc(OC)c(OC)c1 (stereo unspecified)	-24
CCOC(=O)c1nn(-c2ccccc2)c(=O)c(C#N)c1C	3
CCc1nn(C(C)C(=O)NC(C)CCc2ccco2)c(=O)c2cc3occc3n12 (stereo unspecified)	-18
COC(=O)CN1C(=O)C2(OCCCO2)c2cc(Br)ccc21	139*
CN1CCN(S(=O)(=O)c2ccc(NC(=O)Nc3cccc(Cl)c3)cc2)CC1	2
COc1cccc(-c2noc(C3CCCN(S(=O)(=O)c4cccc(Cl)c4C)C3)n2)c1 (stereo unspecified)	-23
O=C(CCCn1c(=S)[nH]c2cc3c(cc2c1=O)OCO3)N1CCN(c2ncccn2)CC1	79*
CCOC(=O)c1oc2ccccc2c1NC(=O)c1cccc(OC)c1OC	-26
Cn1c(-c2ccccc2)cc2c3no[n+]([O-])c3ccc21	28
Brc1cnn(-c2nc(N3CCOCC3)nc(N3CCOCC3)n2)c1	-4
COc1ccc(Cl)cc1C(=O)Nn1cnc2ccccc2c1=O	-15
C=CCSC1=N/C(=C\c2ccsc2)C(=O)S1	402*
SMILES	GBA enhancer
Cc1ccc(OCCCC(=O)Nc2ccc(S(=O)(=O)Nc3cc(C)on3)cc2)cc1	-15
COC(=O)C1=C(CSCc2ccco2)NC(=O)NC1c1cc(C)ccc1C (stereo unspecified)	12
CCCN(CCC)CCCNC(=O)c1cc2cc3ccc(OC)cc3nc2o1	48
CCOc1ccc(C(C)(C)C)cc1S(=O)(=O)N1CC(C)OC(C)C1 (stereo unspecified)	-42
CN(CC(=O)NCCN1CCN(Cc2ccccc2)CC1)S(=O)(=O)c1cccc2nsnc12	17
COc1cc(C2c3c(oc4ccccc4c3=O)C(=O)N2Cc2ccncc2)ccc1O (stereo unspecified)	-9
CC(OC(=O)c1cccs1)C(=O)NCc1cccs1 (stereo unspecified)	1
C=CCn1c(-c2ccco2)n[nH]c1=S	6
Cc1ccc(-c2csc3ncnc(Sc4nnc(CN5CCCCCC5=O)o4)c23)cc1	-6
Cc1ccc(C(C(=O)NC2CCCCC2)N2CCCC2)cc1 (stereo unspecified)	127*
COc1ccc(CCn2c(-c3ccco3)nc3oc4ccccc4c(=O)c3c2=O)cc1	-9
Cn1cc(/C(Cc2ccccc2)=N\O)c2ccccc21	4
CC1(C)CC(=O)CC(C)(C)N1OC(=O)c1ccccn1	-19
Cc1ccc(C(=O)NC(C)(COc2nonc2C)COc2nonc2C)cc1	38
c1ccc2c(c1)ncn2CCn1cnc2ccccc21	-21
COC(=O)Cn1cnc2c(C#N)c3n(c2c1=O)CCCCC3	-11
Cc1ccc2c3c(c(SCC(=O)Nc4nonc4C)nc2c1)CCCC3	14
CCN(CC)S(=O)(=O)c1ccc(NC(=O)C(OC)c2ccccc2)cc1 (stereo unspecified)	-19
Cc1nc(SCC(=O)Nc2ccc3c(c2)OCCO3)c2oc3ccccc3c2n1	149*
CC(C)c1cc(NC(=O)CSc2nnc(-c3ccccc3F)n2C)on1	-4
COc1ccccc1C(=O)Nn1cnc2ccccc2c1=O	-7
Cc1cc2c(c(Sc3ccccc3)n1)C(=O)OC2	-6
COc1cc2c(cc1OC)C(=NCCC(=O)O)NC(C)(C)C2	-31
Cc1ccc(C)c(OCC(=O)Nc2nonc2NC(=O)COc2cc(C)ccc2C)c1	-28
Cc1ccc(C)c(NC(=O)C2CC=CCC2C(=O)O)c1 (stereo unspecified)	13
SMILES	GBA enhancer
Cc1ccc(C)c(/C(O)=C2\C(=O)C(=O)N(Cc3cccnc3)C2c2cccnc2)c1 (stereo unspecified)	21
CC(C)c1nc(SCC(=O)NCc2ccc3c(c2)OCO3)c2c(=O)n(C)c(=O)n(C)c2n1	1
CCc1cccc(NC(=O)c2ccc(Br)o2)c1	14
CN(C)S(=O)(=O)c1ccc(S(=O)(=O)N(Cc2ccccn2)Cc2ccco2)cc1	-16
COCCCn1c(SCC(=O)OC2CCCCC2)nnc1-c1ccco1	66*
O=C1OCCC1Sc1nc2cc(Cl)ccc2s1 (stereo unspecified)	-5
O=C1OCCN1CCN(CN1C(=O)CCC1=O)CN1C(=O)CCC1=O	-15
